Measurements published in PubChem BioAssay AID1159580 (chemical genetic matrix, 2015).
Values joined by “and” are separate entries in the source; they are usually repeats but may differ in a detail not shown here. Equal entries are not always repeated. Hit rate of the full screen: of about 5,500 compounds, about 2,000 (36%) were called active. Not shown: some 18% with an inconclusive outcome. No stated cut-off is given here; in the data, active means normalized growth mostly below about 0.91 (no sharp cut-off); inconclusive means no clear call, values can overlap the other calls; inactive means mostly above about 0.92. Some of the results follow.

Experiment: chemical genetic growth profiling, strain panel (AID 1159580);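 further: tested at 20 µM; growth read once vehicle control cultures reached saturation at 30 °C; 1 = growth at the plate median or of vehicle wells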
Settings: S. cerevisiae deletion strains, growth OD

Measured: normalized growth

CON
inactive: locus YAL013W, strain DEP1, stronger effect = lower value 0.992 | locus YAL021C, strain ccr4, stronger effect = lower value 0.994 | locus YAL026C, strain drs2, stronger effect = lower value 1.01 | locus YAL030W, strain snc1, stronger effect = lower value 1.02 | locus YBL061C, strain skt5, stronger effect = lower value 1.01 | locus YBR009C, strain hhf1, stronger effect = lower value 1.01 | locus YBR021W, strain FUR4, stronger effect = lower value 1 | locus YBR023C, strain chs3, stronger effect = lower value 1.01 | locus YBR171W, strain sec66, stronger effect = lower value 0.995 | locus YBR229C, strain ROT2, stronger effect = lower value 1 | locus YBR231C, strain swc5, stronger effect = lower value 1.01 | locus YBR279W, strain paf1, stronger effect = lower value 0.991 | locus YCL011C, strain gbp2, stronger effect = lower value 1.02 | locus YCL016C, strain dcc1, stronger effect = lower value 1.04 | locus YCL029C, strain bik1, stronger effect = lower value 0.976 | locus YCL069W, strain vba3, stronger effect = lower value 0.976 | locus YCR088W, strain abp1, stronger effect = lower value 0.987 | locus YDL005C, strain med2, stronger effect = lower value 0.994 | locus YDL035C, strain GPR1, stronger effect = lower value 0.988 | locus YDL040C, strain nat1, stronger effect = lower value 0.994 | locus YDL074C, strain BRE1, stronger effect = lower value 1.04 | locus YDL101C, strain DUN1, stronger effect = lower value 1.01 | locus YDL134C, strain PPH21, stronger effect = lower value 0.997 | locus YDL185W, strain tfp1, stronger effect = lower value 0.968 | locus YDL192W, strain arf1, stronger effect = lower value 0.986 | locus YDR001C, strain nth1, stronger effect = lower value 0.998 | locus YDR069C, strain doa4, stronger effect = lower value 1.02 | locus YDR101C, strain arx1, stronger effect = lower value 1.02 | locus YDR137W, strain rgp1, stronger effect = lower value 1.03 | locus YDR150W, strain NUM1, stronger effect = lower value 0.993 | locus YDR159W, strain sac3, stronger effect = lower value 0.993 | locus YDR162C, strain NBP2, stronger effect = lower value 0.98 | locus YDR195W, strain ref2 0.993 | locus YDR297W, strain sur2, stronger effect = lower value 1.02 | locus YDR318W, strain mcm21, stronger effect = lower value 0.99 | locus YDR334W, strain swr1, stronger effect = lower value 0.975 | locus YDR335W, strain msn5, stronger effect = lower value 1.02 | locus YDR388W, stronger effect = lower value 1.01 | locus YDR392W, strain spt3, stronger effect = lower value 1.12 | locus YDR502C, strain sam2, stronger effect = lower value 0.999 | locus YEL003W, strain gim4, stronger effect = lower value 0.993 | locus YEL037C, strain rad23, stronger effect = lower value 0.984 | locus YEL061C, strain CIN8 (second series), stronger effect = lower value 0.99 | locus YEL061C, strain CIN8, stronger effect = lower value 0.997 | locus YER015W, strain faa2, stronger effect = lower value 1.01 | locus YER016W, strain bim1, stronger effect = lower value 1.02 | locus YER110C, stronger effect = lower value 0.981 | locus YER111C, strain swi4, stronger effect = lower value 1.01 | locus YER155C, strain BEM2 (second series), stronger effect = lower value 1.05 | locus YER155C, strain BEM2, stronger effect = lower value 0.991 | locus YER167W, strain BCK2, stronger effect = lower value 0.997 | locus YFR010W, strain ubp6, stronger effect = lower value 0.976 | locus YGL078C, strain dbp3, stronger effect = lower value 0.984 | locus YGL086W, strain mad1, stronger effect = lower value 1.02 | locus YGL167C, strain pmr1, stronger effect = lower value 0.993 | locus YGL173C, strain kem1, stronger effect = lower value 0.998 | locus YGL227W, strain vid30, stronger effect = lower value 0.995 | locus YGL240W, strain doc1, stronger effect = lower value 0.994 | locus YGL248W, strain PDE1, stronger effect = lower value 1.02 | locus YGL253W, strain hxk2, stronger effect = lower value 1.01 | locus YGR135W, strain pre9, stronger effect = lower value 0.982 | locus YGR229C, strain SMI1, stronger effect = lower value 1.01 | locus YGR252W, strain gcn5, stronger effect = lower value 1.03 | locus YHR013C, strain ard1, stronger effect = lower value 1.03 | locus YHR027C, strain rpn1, stronger effect = lower value 1.02 | locus YHR030C, strain SLT2, stronger effect = lower value 0.989 and 0.974 | locus YHR079C, strain IRE1 (second series), stronger effect = lower value 0.98 | locus YHR079C, strain IRE1, stronger effect = lower value 0.987 | locus YHR094C, strain hxt1, stronger effect = lower value 1 | locus YHR129C, strain ARP1, stronger effect = lower value 0.997 | locus YHR142W, strain chs7, stronger effect = lower value 1.01 | locus YHR200W, strain rpn10, stronger effect = lower value 0.969 | locus YIL066C, strain RNR3, stronger effect = lower value 1.02 | locus YIL073C, strain SPO22, stronger effect = lower value 0.941 | locus YIL125W, strain kgd1, stronger effect = lower value 0.999 | locus YIR030C, strain dcg1, stronger effect = lower value 0.993 | locus YJL092W, strain hpr5, stronger effect = lower value 0.998 | locus YJL095W, strain BCK1 (second series), stronger effect = lower value 1.02 | locus YJL095W, strain BCK1, stronger effect = lower value 1.06 and 0.986 | locus YJL115W, strain asf1, stronger effect = lower value 0.989 | locus YJL129C, strain trk1, stronger effect = lower value 1.02 | locus YJL134W, strain LCB3, stronger effect = lower value 0.99 | locus YJL154C, strain vps35, stronger effect = lower value 0.981 | locus YJL164C, strain tpk1, stronger effect = lower value 0.996 | locus YJL166W, strain qcr8, stronger effect = lower value 0.981 | locus YJL168C, strain set2, stronger effect = lower value 0.996 | locus YJL187C, strain SWE1 (second series), stronger effect = lower value 1.01 | locus YJR043C, strain POL32, stronger effect = lower value 1.01 | locus YJR066W, strain TOR1, stronger effect = lower value 0.92
